Article PMC4336329 (PLoS ONE, 2015)
In all, about 310,000 compounds went through this assay and about 14,000 (4.5%) showed an effect of 50% or more. Effects have a minus sign here. Shown is part of a subset that was picked to be rich in strong results.

What follows are molecules tested against human ether-à-go-go-related gene (hERG) potassium channel (human, UniProt Q12809) (assay: primary screen, population patch clamp on CHO cells stably expressing hERG; higher = less effect of the substance).
Chain of human ether-à-go-go-related gene (hERG) potassium channel (Q12809 whole entry, looked up): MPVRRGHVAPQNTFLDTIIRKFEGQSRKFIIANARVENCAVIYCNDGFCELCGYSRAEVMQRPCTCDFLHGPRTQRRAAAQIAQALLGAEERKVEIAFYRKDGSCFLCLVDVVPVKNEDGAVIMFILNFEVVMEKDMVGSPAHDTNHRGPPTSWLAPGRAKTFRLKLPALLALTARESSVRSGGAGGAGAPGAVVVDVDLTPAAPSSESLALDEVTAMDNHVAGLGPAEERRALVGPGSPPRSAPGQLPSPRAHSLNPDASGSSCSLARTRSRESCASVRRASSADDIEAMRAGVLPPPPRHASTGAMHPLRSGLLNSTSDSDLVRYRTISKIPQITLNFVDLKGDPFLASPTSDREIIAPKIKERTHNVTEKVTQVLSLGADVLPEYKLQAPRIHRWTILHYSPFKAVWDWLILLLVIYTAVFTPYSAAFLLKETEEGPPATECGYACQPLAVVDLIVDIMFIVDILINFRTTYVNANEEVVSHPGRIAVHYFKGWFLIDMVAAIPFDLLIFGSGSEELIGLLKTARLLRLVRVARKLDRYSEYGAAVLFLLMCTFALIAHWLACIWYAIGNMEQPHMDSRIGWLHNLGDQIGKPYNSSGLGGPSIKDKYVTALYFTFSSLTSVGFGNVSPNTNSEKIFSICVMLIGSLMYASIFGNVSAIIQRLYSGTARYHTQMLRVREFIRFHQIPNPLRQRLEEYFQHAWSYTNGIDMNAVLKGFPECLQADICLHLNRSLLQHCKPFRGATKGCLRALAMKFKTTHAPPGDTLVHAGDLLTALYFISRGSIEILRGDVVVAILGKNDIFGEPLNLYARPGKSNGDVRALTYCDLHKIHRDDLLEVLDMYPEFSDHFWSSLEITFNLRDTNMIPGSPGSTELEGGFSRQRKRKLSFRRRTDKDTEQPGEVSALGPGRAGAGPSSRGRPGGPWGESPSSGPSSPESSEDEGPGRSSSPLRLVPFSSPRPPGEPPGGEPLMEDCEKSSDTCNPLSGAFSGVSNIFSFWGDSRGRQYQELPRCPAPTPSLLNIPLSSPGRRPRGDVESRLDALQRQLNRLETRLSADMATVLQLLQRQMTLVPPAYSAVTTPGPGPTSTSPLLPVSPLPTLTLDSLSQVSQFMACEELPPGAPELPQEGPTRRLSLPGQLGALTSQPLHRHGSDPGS
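Also: peak tail current of the secondary pulse compared with the same well before compound.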

Compound	hERG current change (%, negative = inhibition) at 10uM [%]
Cc1cc(C)cc(NC(=O)CSc2ccc(-c3ccco3)nn2)c1	-28.8
CN(C)C1=NCCN1CCCC1CCCC1	-51
CC(OC(=O)c1cc2sccc2n1C)C(=O)NCC1CCCO1 (stereo not drawn)	0.798
Cc1[nH]c2ccccc2c1C(=O)C(C)OC(=O)c1ccccc1NCCO (stereo not drawn)	15
Cc1ccnc(NS(=O)(=O)c2ccc(NS(=O)(=O)Cc3ccccc3)cc2)n1	9.43
COc1ccc2oc(=O)cc(CN3CCN(Cc4ccc(OC)c(OC)c4OC)CC3)c2c1	-39.7
Cc1ccc(NC2c3ccccc3C(=O)N2c2cccnc2)cc1 (stereo not drawn)	-21.5
O=C(/C=C/c1cccc([N+](=O)[O-])c1)c1ccc2c(c1)OCCO2	3.36
O=C(Nc1ccc(F)cc1F)C1CCCN(c2ncnc3c2nc2n3CCCCC2)C1 (stereo not drawn)	-62
COc1cc(CCCN2C(=S)NC[C@H]2Cc2ccc(O)cc2)cc(OC)c1OC	-16.4
CCN(CC)S(=O)(=O)c1ccc(Cl)c(NC(=O)COc2ccc3c(C)cc(=O)oc3c2)c1	7.69
CCCCNC(=O)[C@H](Cc1c[nH]c2ccccc12)NC(=O)c1ccccc1Cl	-8.26
Cc1ccc(CN2CCN(Cc3cccn3-c3ccccn3)CC2CCO)o1 (stereo not drawn)	-66.1
Cl.N/C(=N\O)C1COc2ccccc2O1 (stereo not drawn)	16.4
COC(=O)CCCC1=CC2=CC(=O)C(C)(OC(=O)c3cccs3)C(=O)C2=CN1CCc1c[nH]c2ccccc12 (stereo not drawn)	15
COc1ccc2c(c1OC)CN(C)CCc1cc3c(cc1C(=O)C2)OCO3	-81
O=C(Oc1ccc(/C=N/NC(=O)c2ccccn2)cc1)c1cccc(Br)c1	11.4
COC(=O)/C(=N/Nc1ccccc1C)Sc1nnc(C(O)c2ccccc2)n1-c1ccccc1 (stereo not drawn)	13.3
Cc1cc(C(=O)Nn2c(-c3ccc(Br)cc3)nc3ccccc3c2=O)ccc1[N+](=O)[O-]	8.86
O=C(c1cccs1)N1CCC(c2ccccc2)C1 (stereo not drawn)	-1.16
COc1ccc(CNC(=O)CN(Cc2ccccc2)C(=O)c2csnn2)cc1	-32.3
CCCC(=O)NCc1cc(-c2nn(C)c(=O)c3ccccc23)ccc1OC	7.01
O=C(Cc1ccc(S(=O)(=O)N2CCCC2)s1)N1CCOCC1	-0.493

Compound	hERG current change (%, negative = inhibition) at 10uM [%]
Cc1nonc1OCCCNc1ccc([N+](=O)[O-])cc1Cl	9.59
COc1ccc(OCC(O)Cn2c(=N)n(Cc3ccccc3)c3ccccc32)cc1.Cl (stereo not drawn)	-73.5
O=C(c1ccccc1[N+](=O)[O-])N1CCC2(CC1)OCCO2	3.53
COc1ccc(NC(=S)N(C(C)C)C2CCN(C(C)C)CC2)cc1Cl	0.307
CCOc1cccc(CN2CCCC(N3CCc4ccccc4C3)C2)c1O (stereo not drawn)	-52.9
c1ccc(Oc2cccc(OCCn3cncn3)c2)cc1	-12.7
COc1cccc(-c2nc(CS(=O)(=O)CC(=O)Nc3cc(C)ccc3C)c(C)o2)c1	7.02
Cc1nc2cc(NC(=O)N3CCC(c4ccccc4)C3)ccc2n1C (stereo not drawn)	-52.4
O=C(NNS(=O)(=O)c1ccc(C(F)(F)F)cc1)c1cnn(-c2ccccc2)c1C(F)(F)F	11.5
CCN(CC)C(=O)CC(c1ccc2c(c1)OCO2)c1c(O)cc(OC)cc1OC (stereo not drawn)	-2.77
CC(=O)N1CCN(C(=O)c2cc(-c3ccc(Cl)s3)nc3ccccc23)CC1	-51.8
O=C(O)c1ccccc1NC(=O)N1C[C@H]2C[C@@H](C1)c1cccc(=O)n1C2	3.86
COc1ccc(NC2c3ncccc3C(=O)N2Cc2cccs2)cc1 (stereo not drawn)	-18.4
Nc1ccc(C(=O)N2CCN(S(=O)(=O)c3ccc(Br)cc3)CC2)cc1[N+](=O)[O-]	-26.9
O=C1CC(c2ccccc2)CC(O)=C1C=NCCN1CCN(Cc2ccccc2)CC1 (stereo not drawn)	-63.1
CCCCN(CC)CCCNC(=S)Nc1ccc2nc3n(c(=O)c2c1)CCCCC3	-11.9
CCCCN(C)C(=O)c1ccc(S(=O)(=O)N2CCOCC2)cc1	17.3
COc1ccc(C2=NOC(Cn3nc(C(=O)NCc4ccc(OC(F)(F)F)cc4)cc3-c3ccccc3)C2)cc1 (stereo not drawn)	-3.95
O=C(O)c1cccc2c1NC(C(=O)O)C1CC(Sc3ccccc3[N+](=O)[O-])C(Cl)C21 (stereo not drawn)	-0.458
CCCS(=O)(=O)c1c(S(=O)(=O)CCC)c2cc(CC)ccn2c1C(=O)OC	-29.2
O=C(Cc1ccccc1)N1CCN(S(=O)(=O)c2ccc([N+](=O)[O-])cc2)CC1	-64
C=CCn1cc(C(=O)NCCN(CC)CC)c(=O)c2cc(S(=O)(=O)N3CCCCCC3)ccc21	-71.6
